In PubChem BioAssay (EPA / NIEHS):
The source made the active and inactive calls. The calls were made as follows: active = hit-call score of the fitted dose curve at least 0.9, where 1 is the maximum; inactive = score below 0.9.

read-out: Vascular cell adhesion molecule 1 (VCAM1), VCAM1 (gene 7412); assay: BSK_hDFCGF_VCAM1: BioMAP Diversity Plus: hDFCGF Assay for Vascular cell adhesion molecule 1 (VCAM1) Biomarker Activity (AID 2283065); conditions: primary human foreskin fibroblasts; actives raise or lower the signal
Experimental: BSK_hDFCGF is a cell-based, multiplexed-readout assay that uses foreskin fibroblast, a human skin primary cell, with measurements taken at 24 hours after chemical dosing in a 96-well plate.BSK_hDFCGF_VCAM1 is an assay component measured in the BSK_hDFCGF assay. It measures VCAM-1 antibody related to regulation of gene expression using ELISA technology.Data from the assay component BSK_hDFCGF_VCAM1 was analyzed into 1 assay endpoint. This assay endpoint, BSK_hDFCGF_VCAM1, was analyzed with bidirectional fitting relative to DMSO as the negative control and baseline of activity. Using a type of binding reporter, gain or loss-of-signal activity can be used to understand changes in the signaling as they relate to the gene VCAM1. Furthermore, this assay endpoint can be referred to as a primary readout, because this assay has produced multiple assay endpoints where this one serves a signaling function. To generalize the intended target to other relatable targets, this assay endpoint is annotated to the cell adhesion molecules intended target family, where the subfamily is Immunoglobulin CAM.
The levels of cell surface (or secreted, indicated by the prefix "s") biomarker endpoints were measured by ELISA. Overt cytotoxicity to cells in confluent adherent cultures (all systems other than the BT system) was assessed by measuring total protein levels using sulforhodamine B (SRB) staining in parallel cultures at the time of biomarker measurements, indicated as SRB endpoints. For proliferation assays for adherent cell types, individual cell types are cultured at sub-confluence and relative cell numbers quantified by SRB staining at time points optimized for each system (48 h: 3C and CASM3C systems; 72 h: BT and HDF3CGF systems; 96 h: SAg system). SRB was performed by staining cells with 0.1% SRB after fixation with 10% TCA and reading wells at 560 nm.Viability and proliferation of PBMC (T cells) was quantified by Alamar Blue reduction for the SAg and BT systems. For PBMC viability (referred to as PBMC Cytotoxicity within the assay endpoint names), cells were plated (75,000/well in a 96-well plate) and then chemical samples added for 1 h before addition of activators, SEB and TSST-1 (20 ng/mL final concentration each). Cells were incubated for 90 h. Then, Alamar Blue (20 uL/well) (Invitrogen, Cat DAL1100) was added for 6 h, and the plates were read with a fluorescence microplate reader at 546/580 nm (excitation/emission). For PBMC proliferation, cells were plated and activated as above but incubated for only 16 h prior to addition of Alamar Blue. Plates were read after 6 h.

SMILES | outcome | AC50
Cc1ccc(C)c(C)c1 | inactive | 
Nc1nc(N)c2nc(CNc3ccc(C(=O)N[C@@H](CCC(=O)O)C(=O)O)cc3)cnc2n1 | inactive | 
CC(CO)OC(C)CO (stereo not given) (tested in a mixture with another compound) | inactive | 
O=[N+]([O-])C(CO)(CO)CO | inactive | 
CC1(C)CC(N=C=O)CC(C)(CN=C=O)C1 (stereo not given) | inactive | 
Cc1ccc(C(C)C)c(O)c1 | inactive | 
CC(=O)C(C)=CC1C(C)=CCCC1(C)C (stereo not given) | inactive | 
CCCc1cc(=O)[nH]c(=S)[nH]1 | inactive | 
COc1cc(C=O)ccc1O | inactive | 
CN1CCCC1=O | inactive | 
CCc1c(C(=O)NN2CCCCC2)nn(-c2ccc(Cl)cc2Cl)c1-c1ccc(Br)cc1 |  | 3.82 µM (active)
Cc1cc(NC(=O)C(=O)O)cc(C)c1Oc1ccc(O)c2c1CCC2 | inactive | 
FC(F)(F)C(F)(F)C(F)(F)C(F)(F)C(F)(F)C(F)(F)CCI | inactive | 
CCNc1cccc(C)c1 | inactive | 
O=C(O)CCCCC(=O)O | inactive | 
CCCCCCCCCCC | inactive | 
Cc1c(C(=O)O)c(O)cc2c1C(=O)c1c(O)c([C@@H]3O[C@H](CO)[C@@H](O)[C@H](O)[C@H]3O)c(O)c(O)c1C2=O | inactive | 
Oc1ccc2c(c1)OC[C@@H](N1CCC(O)(c3ccc(F)cc3)CC1)[C@H]2O | inactive | 
Cc1ccc(C)c(O)c1C | inactive | 
Cc1nc(C)nc(N2C[C@@H](C)N(c3ccnc([C@@H](C)O)n3)[C@@H](C)C2)n1 | inactive | 

SMILES | outcome | AC50
CCCCc1ccc2c(n1)[C@@H](c1ccc(OC)cc1C[C@H](C)C(=O)O)[C@H](C(=O)O)[C@H]2c1ccc2c(c1)OCO2 | inactive | 
Cc1oc(-c2ccccc2)nc1CCOc1cccc2c1ccn2CCC(=O)O | inactive | 
CCCCCC(=O)O | inactive | 
CNC(=O)[C@H]1O[C@@H](n2cnc3c(NCc4cc(Cl)ccc4OCc4cc(C)no4)ncnc32)[C@H](O)[C@@H]1N | inactive | 
COc1ccc(C)cc1N | inactive | 
Cc1cccc([N+](=O)[O-])c1C | inactive | 
CNCc1cc(F)ccc1Oc1ccc(Cl)c(Cl)c1 | inactive | 
Cc1ccc2ncccc2c1 | inactive | 
CC(=O)OCCOCCOCCOC(C)=O | inactive | 
OC[C@@H](O)[C@@H](O)[C@H](O)[C@H](O)CO | inactive | 
COc1ccc(S(=O)(=O)N2C(=O)[C@@](c3ccccc3OC)(N3C[C@H](O)C[C@H]3C(=O)N(C)C)c3cc(Cl)ccc32)c(OC)c1 | inactive | 
Nc1ccccc1N |  | 6.75 µM (active)
CCCCCCCCCCCCCCCC | inactive | 
CCCCOC(=O)CCCCCCCCC(=O)OCCCC | inactive | 
NC(=O)Cn1c(=O)cc(CCN2CCN(c3nccc4sccc34)CC2)c2ccc(F)cc21 | inactive | 
COc1ccc2c(c1)c(CC(=O)O)c(C)n2C(=O)c1ccc(Cl)cc1 | inactive | 
CC1=C(/C=C/C(C)=C/C=C/C(C)=C/CO)C(C)(C)CCC1 |  | 20.9 µM (active)
CCOc1ccc2c(c1)C(C)=CC(C)(C)N2 |  | 3.97 µM (active)
CCCCCCCCCCCCCO |  | 9.95 µM (active)
C[Si]1(C)O[Si](C)(C)O[Si](C)(C)O[Si](C)(C)O1 | inactive | 
